# From PubChem BioAssay (NCI)
# About 83,000 compounds went through this panel and 20% of them were active in at least one assay; those are over-represented in the sample as a whole.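 A percent growth of 40 corresponds to 60% growth inhibition; 0 means no net growth; -100 means all cells died. Active threshold: below 10.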 Values without a mark were called inactive. Calls of active or inactive are those of the source.
# What was measured:
# Assay in all cases: NCI-60 one-dose screen, 48 h (100 = growth as untreated, 0 = no growth, -100 = all killed)
# Details in all cases: 10 µM unless noted
# [1] = tested on: NCI-H23 lung
# [2] = tested on: NCI-H226 lung
# [3] = tested on: NCI-H322M lung
# [4] = tested on: HOP-62 NSCLC
# [5] = tested on: NCI-H460 lung
# [6] = tested on: HOP-92 NSCLC
# [7] = tested on: NCI-H522 lung
# [8] = tested on: A549/ATCC NSCLC
# [9] = tested on: 786-0 renal
# [10] = tested on: COLO 205 colon
# [11] = tested on: DU-145 prostate
# [12] = tested on: K-562 leukemia
# [13] = tested on: MALME-3M melanoma
# [14] = tested on: MDA-MB-231 breast
# [15] = tested on: RXF 393 renal
# [16] = tested on: SF-268 CNS
# [17] = tested on: SF-295 CNS
# [18] = tested on: SF-539 CNS
# [19] = tested on: UACC-257 melanoma
# [20] = tested on: M14 melanoma
SMILES,growth [1],growth [2],growth [3],growth [4],growth [5],growth [6],growth [7],growth [8],growth [9],growth [10],growth [11],growth [12],growth [13],growth [14],growth [15],growth [16],growth [17],growth [18],growth [19],growth [20]
O=C1CCC(C(=O)N/N=C/c2cc(F)ccc2F)N1 (stereo not given),95.3%,99.2%,99.7%,103%,101%,95.4%,93.7%,97.6%,103%,110%,110%,97.1%,95.1%,111%,108%,97.2%,99.5%,101%,103%,104%
Cc1ccc(S(=O)(=O)N2CCCN(c3nc(-c4ccccc4)nc4nc(-c5ccccc5)oc34)CC2)cc1,100%,99.5%,97.3%,101%,103%,110%,83.6%,106%,102%,124%,113%,97.3%,111%,96.8%,128%,106%,105%,96%,108%,110%
Clc1cccc(C2Cc3cnccc3-c3[nH]c4ccncc4c32)c1 (stereo not given),35%,52.1%,73.2%,67.3%,19.1%,39.1%,51.9%,42.9%,59.7%,23.4%,69.6%,23.6%,52.2%,44.8%,69.1%,57.7%,28.6%,65.5%,29.9%,58.4%
Cc1ccc2c(c1)=C/C(=C\c1cc(-c3ccccc3)[nH]c1O)C(=O)N=2,56.7%,69.5%,82.2%,52%,25.6%,58%,27%,46.2%,41.6%,33.1%,61.6%,13.7%,54.5%,50.6%,34.5%,47.4%,32.8%,8.94% (active),64.7%,17.8%
COc1ccc(C/C(C)=C(\c2ccc(Cl)cc2)c2ccc(OCCN3CCCC3)cc2)cc1,85%,98.1%,91.6%,94.6%,81.9%,70.5%,90%,79%,83.7%,47.8%,98.5%,13%,93.5%,85.7%,64.1%,86.5%,99.2%,88%,93.5%,62.9%
COC1/C=C/OC2(C)Oc3c(C)c(O)c4c(O)c(c(/C=N/N(c5ccccc5)c5ccccc5)c(O)c4c3C2=O)NC(=O)C(C)=C/C=C/C(C)C(O)C(C)C(O)C(C)C(OC(C)=O)C1C (stereo not given),64.3%,-47.9% (active),109%,73.1%,56.5%,79%,37.6%,57%,106%,8.26% (active),90.1%,72.4%,111%,90.9%,-53.5% (active),80.7%,65.1%,89.8%,75.8%,95.7%
CCCCC#Cc1c(I)n(C2OC(CO[Si](C)(C)C(C)(C)C)C3OC(C)(C)OC32)c(=O)n(C(=O)c2ccccc2)c1=O (stereo not given),51.9%,67.7%,110%,94.8%,68.5%,-37.6% (active),71%,67.7%,64.1%,-46.9% (active),74.7%,6.35% (active),1.91% (active),10.1%,-56.8% (active),36.8%,74%,3.54% (active),77.6%,78.6%
CCN(CC)CCOc1ccc2ccc(=O)oc2c1,106%,106%,88.2%,100%,110%,-15.1% (active),89.6%,99.7%,101%,102%,121%,2.68% (active),105%,99.5%,103%,109%,94.3%,101%,93%,94.8%
C=C(C)[C@@H]1CC[C@]2(C(=O)Nc3ccccn3)CC[C@]3(C)[C@H](CC[C@@H]4[C@@]5(C)CCCNC(C)(C)[C@@H]5CC[C@]43C)[C@@H]12,19.5%,43.3%,65.5%,30.4%,-40.3% (active),41.8%,12.6%,23.1%,33.9%,-62.2% (active),34.8%,-1.45% (active),-2.67% (active),49.9%,51.3%,39.8%,44.4%,34.1%,9.84% (active),26.6%
CCOC(=O)/C(=C(/C)NCC(C)C)c1cc(O)c(O)c2c(C)cc(=O)[nH]c12,51.4%,71.9%,62.5%,38.2%,23.1%,40.2%,26.8%,45.2%,47.4%,99.7%,64.5%,24.5%,53.8%,61.3%,83%,24.1%,52.3%,35.7%,83.5%,53.3%
CCN(CC)c1ccc(-c2cc(-c3cc(OC)c(OC)c(OC)c3)nc(N3CCC(O)CC3)c2C#N)cc1,0.411% (active),-36.2% (active),18.1%,17.9%,-32.8% (active),-17.6% (active),-52.3% (active),0.627% (active),-22% (active),-60.9% (active),1.59% (active),2.04% (active),-49.2% (active),-58.7% (active),-13.3% (active),0.835% (active),-62.2% (active),-44.3% (active),-47.5% (active),-56.4% (active)
COc1cc(/C=C2\C(=O)N(CCCOc3cc(O)c4c(=O)cc(-c5ccccc5)oc4c3)c3ccccc32)cc(OC)c1O,87.9%,94.5%,89.9%,71.7%,89.4%,72.1%,36.4%,74.5%,92.8%,82.6%,86.2%,21.2%,78.5%,97.5%,91.6%,78.5%,101%,80.7%,90.9%,57.1%
CN(C)C1CN(C(=O)c2cc(-c3ccc4ncnc(N5CCc6cc(F)c(Cl)cc65)c4c3)cnc2N)C1,23.9%,30.7%,5.68% (active),16.5%,12.7%,-15% (active),16.3%,6.53% (active),7.47% (active),20.4%,9.86% (active),23.8%,-21.2% (active),27.8%,-32% (active),18.4%,8.16% (active),-1.35% (active),16.4%,9.34% (active)
CC/C(=C(\c1ccc(Cl)cc1)c1ccc(OCCN2CCCCC2)cc1)c1ccc(O)cc1,47.6%,78.6%,70.1%,-9.16% (active),-34.5% (active),49.9%,58.1%,32.5%,-54.9% (active),-73.5% (active),39.7%,-28.4% (active),-38.1% (active),26.5%,-6.93% (active),53%,54.6%,50%,-22.1% (active),-55.5% (active)
O=C(O)CC(C(=O)O)/C(=C\c1ccccc1)c1ccccc1 (stereo not given),105%,86.4%,116%,89.3%,106%,93.3%,128%,99.5%,114%,99.5%,139%,103%,117%,121%,104%,113%,115%,122%,100%,121%
CCCCCCCCn1ccc2cc(NC(=O)CN3CCN(c4cc(C)nc(Cl)n4)CC3)ccc21,81.7%,82.2%,89.5%,119%,91.8%,81.1%,76.2%,87.4%,94.6%,106%,93.8%,63.1%,95.3%,94.8%,69.2%,90.3%,83.7%,92.8%,92.8%,89.4%
